The values below come from PubChem BioAssay (Tox21).

A short description of experiment [1]: qHTS assay for small molecules that induce genotoxicity in human embryonic kidney cells expressing luciferase-tagged ATAD5 (AID 651632). Also: nearly all actives have a fitted effect of over 15% in size. The method in brief: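 A rise in luciferase signal from ATAD5-tagged HEK293T cells marks genetic stress. Cells were exposed to compounds for 16 hr at 37C, 5% CO2, then luciferase was quantified after a 30 min room-temperature incubation with Amplite.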
On the technique in general: Quantitative high-throughput screening tests each substance at several concentrations.

Experiment [2] can be described thus: qHTS assay for small molecule agonists of the p53 signaling pathway - cell viability (AID 651633; calls by dose curve;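 also: p53RE-bla HCT reporter cells with a stable beta-lactamase p53 reporter; series mostly up to about 83 µM; nearly all actives have a fitted effect of over 30% in size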). An outline of the steps: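 p53RE-bla cells were treated with compound for 16 hours at 37 C. Cytotoxicity was then measured as CellTiter-Glo luminescence after 30 min at room temperature.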
The nature of experiment [3]: qHTS assay for small molecules that induce genotoxicity in human embryonic kidney cells expressing luciferase-tagged ATAD5 - cell viability (AID 651634; calls by dose curve; also: nearly all actives have a fitted effect of over 25% in size). An outline of the steps:
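Cytotoxicity counter-readout: after 15.5 hr compound treatment at 37C, live-cell protease activity in ATAD5-luciferase HEK293T cells measured by CellTiter-Fluor fluorescence, 30 min development at 37C.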

The nature of experiment [4]: qHTS assay for small molecule disruptors of the mitochondrial membrane potential - cell viability (AID 720634; calls by dose curve;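 also: human HepG2 liver cancer cells; series mostly up to about 83 µM; nearly all actives have a fitted effect of over 20% in size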). The method in brief:
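Cytotoxicity was quantified from ATP content by CellTiter-Glo luminescence in the same wells as the MMP dye read-out. HepG2 (2,000 cells/well) were plated overnight and exposed to compounds for 1 hr at 37 C.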

Experiment [5] in a line: qHTS assay for small molecule disruptors of the mitochondrial membrane potential (AID 720635). Also: potency is read from the fitted curve at half-maximal effect. The method in brief: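 HepG2 cells exposed to compound 1 hr at 37C, then Mito-MPS dye 30 min. Ratio read of aggregate (540/590 nm) versus monomer (490/535 nm) fluorescence.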
Experiment [6] is described as follows: qHTS assay to test for compound auto fluorescence at 590 nm (red) in HepG2 cells (AID 720674). The method in brief:
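Fluorescence at 590 nm emission following 540 nm excitation was recorded from HepG2 wells one hour after compound transfer, with DMSO-only wells as vehicle and Rose Bengal sodium equivalency as the scale.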

A short description of experiment [7]: qHTS assay to test for compound auto fluorescence at 535 nm (green) in HepG2 cells (AID 720675).
Experiment [8] in a line: qHTS assay to test for compound auto fluorescence at 460 nm (blue) in HEK293 cells (AID 720678). The method in brief:
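HEK293 cells (2,000 per well, medium with 10% dialyzed FBS) attached for 4-5 hr at 37C, then received compound and stood overnight at 37C, 5% CO2. Blue fluorescence was read at Ex/Em 405/460 nm and expressed relative to triamterene.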

A short description of experiment [9]: qHTS assay to test for compound auto fluorescence at 590 nm (red) in HEK293 cells (AID 720679). An outline of the steps: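 HEK293 cells (2,000/well, medium with 10% dialyzed FBS) attached for 4-5 hr at 37C, received 23 nL compound and were incubated overnight at 37C, 5% CO2. Red fluorescence was then read at 540/590nm Ex/Em, referenced to Rose Bengal sodium.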

The nature of experiment [10]: qHTS assay to test for compound auto fluorescence at 535 nm (green) in HEK293 cells (AID 720680).
Experiment [11] can be described thus: qHTS assay to test for compound auto fluorescence at 460 nm (blue) in HEK293 cell free culture (AID 720681). The method in brief: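 Compounds were added to cell-free DMEM with 10% FBS and fluorescence read directly. The blue channel used 405 nm excitation and 460 nm emission, with triamterene as the reference fluorophore.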
Experiment [12] is described as follows: qHTS assay to test for compound auto fluorescence at 535 nm (green) in HEK293 cell free culture (AID 720682). The method in brief:
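No cells present: wells hold DMEM supplemented with 10% FBS, into which compound or vehicle is pinned. Green emission is then recorded (485 nm excitation, 535 nm emission) and scaled to fluorescein.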

The nature of experiment [13]: qHTS assay to test for compound auto fluorescence at 590 nm (red) in HEK293 cell free culture (AID 720683). The method in brief:
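Cell-free wells of DMEM with 10% FBS received compound, and intrinsic fluorescence was read at excitation/emission 540/590 nm. Values expressed as equivalence to Rose Bengal sodium.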

A short description of experiment [14]: qHTS assay to test for compound auto fluorescence at 590 nm (red) in HepG2 cell free culture (AID 720684). The method in brief:
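Auto fluorescence equivalency versus Rose Bengal sodium, red channel Ex/Em 540/590 nm; compounds in cell-free MEM/10% FBS; DMSO vehicle control.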

Experiment [15] is described as follows: qHTS assay to test for compound auto fluorescence at 460 nm (blue) in HepG2 cell free culture (AID 720685). The method in brief:
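Cell-free plates of MEM plus 10% FBS received 23 nL compound or DMSO vehicle; blue-channel (405/460 nm) intensity scored against triamterene as reference fluorophore.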

The nature of experiment [16]: qHTS assay to test for compound auto fluorescence at 535 nm (green) in HepG2 cell free culture (AID 720686).
Experiment [17] is described as follows: qHTS assay to test for compound auto fluorescence at 460 nm (blue) in HepG2 cells (AID 720687). The method in brief: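 HepG2 cells in MEM with 10% FBS, attached overnight at 37 C, were exposed to compound or DMSO for 1 hr at 37 C, 5% CO2. Blue fluorescence was read at 405/460 nm, with triamterene as reference fluorophore.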
In experiment [18] the target is Glucocorticoid receptor (Homo sapiens) (UniProt P04150). Nature of the experiment: qHTS assay to identify small molecule agonists of the glucocorticoid receptor (GR) signaling pathway (AID 720691; active = well fitted activation curve with a large enough effect in the signal ratio in the repeat runs, not every such curve was filed as active; the % refers to the signal ratio). The method in brief: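 Agonist-mode qHTS in HeLa cells stably expressing a glucocorticoid-response-element beta-lactamase reporter. Fluorescence intensity read with FRET substrate (2 h, room temperature) after 18 h compound treatment at 37 C.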

For experiment [19] the target is unchanged. Nature of the experiment: qHTS assay to identify small molecule antagonists of the glucocorticoid receptor (GR) signaling pathway (AID 720692; active = well fitted inhibition curve with a large enough effect in the signal ratio in the repeat runs, not every such curve was filed as active; the % refers to the signal ratio). An outline of the steps:
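Inhibition of dexamethasone-driven (5 nM final) beta-lactamase expression was measured in GRE-reporter HeLa cells over 18 h at 37C. Fluorescence was read after 2 h with the B/G FRET substrate at room temperature.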

SMILES strings stand for the structures. Values without a mark were called inactive. Inconclusive results are not listed. Activity calls are given as the source filed them. Unless noted, calls follow the shape of the dose curve; as a rule, active = well fitted curve in the direction sought with a large enough effect in the repeat runs; inconclusive = weak or mixed curves; inactive = no such curve, though single readings can be large; an effect the other way counts as inactive or inconclusive.
% is scaled to controls: 0 for no effect and ±100 for the full control effect.

Glucocorticoid receptor (Homo sapiens), sequence (P04150 whole entry, looked up): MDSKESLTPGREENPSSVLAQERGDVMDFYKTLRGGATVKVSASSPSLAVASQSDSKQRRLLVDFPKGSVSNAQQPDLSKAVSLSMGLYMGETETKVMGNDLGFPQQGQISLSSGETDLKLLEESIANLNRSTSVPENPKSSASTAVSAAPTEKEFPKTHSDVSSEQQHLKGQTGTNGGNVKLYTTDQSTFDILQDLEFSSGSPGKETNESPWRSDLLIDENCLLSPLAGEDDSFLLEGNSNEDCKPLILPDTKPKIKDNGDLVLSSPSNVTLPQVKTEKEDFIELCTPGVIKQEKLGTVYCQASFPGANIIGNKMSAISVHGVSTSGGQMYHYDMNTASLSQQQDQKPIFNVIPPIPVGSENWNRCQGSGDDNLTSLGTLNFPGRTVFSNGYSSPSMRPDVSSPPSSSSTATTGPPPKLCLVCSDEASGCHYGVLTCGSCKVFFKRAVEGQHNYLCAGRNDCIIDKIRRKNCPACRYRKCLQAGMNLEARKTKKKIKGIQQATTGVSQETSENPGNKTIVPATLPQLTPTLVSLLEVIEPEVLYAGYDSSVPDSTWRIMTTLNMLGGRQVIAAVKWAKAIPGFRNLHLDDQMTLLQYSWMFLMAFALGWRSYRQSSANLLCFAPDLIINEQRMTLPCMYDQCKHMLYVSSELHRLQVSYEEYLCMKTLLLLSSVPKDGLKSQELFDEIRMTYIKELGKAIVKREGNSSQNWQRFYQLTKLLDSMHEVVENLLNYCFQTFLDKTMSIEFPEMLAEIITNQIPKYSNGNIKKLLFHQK

In the case of `CC1=CCC2C(C1)C2(C)C` (centres undefined), the Potency entry in experiment [1], in experiment [2], in experiment [3], in experiment [4], in [8] and in experiment [11] was “inactive” throughout. Moreover, the Potency entry in experiment [15], in experiment [17], in experiment [18] and in experiment [19] was “inactive” throughout. Besides, the Potency in [5] was 48.6 µM (active). The molecule was classed as inactive in [6], in experiment [7], in experiment [9], in experiment [10], in experiment [12] and in experiment [13]. Also, the molecule was called inactive in experiment [14] and in [16].
Consider `Nc1[nH]c(=O)ncc1F`, for which the Potency entry in [1], in [2], in experiment [3], in [4], in experiment [5] and in [18] was “inactive” each time. Also, in experiment [19], the Potency entry is “inactive”. In addition, the fluorescence, relative to Rose Bengal in [6] was -0.615% [at 18.6 µM]. Also, the fluorescence, % of fluorescein control is 0.005% [at 18.6 µM] in experiment [7] and 0.186% [at 18.6 µM] in [16]. Besides, the fluorescence, % of triamterene in experiment [8] was 0.082% [at 18.6 µM]. Besides, the fluorescence, % of fluorescent control in [9] is 0.0902% [at 18.6 µM]; in experiment [11], 0.0652% [at 18.6 µM]; in experiment [13], -0.113% [at 18.6 µM]; in [15], -0.0064% [at 18.6 µM]; in experiment [17] it was 0.0009% [at 18.6 µM]. Besides, the fluorescence, % of fluorescein in experiment [10] is 0.0412% [at 18.6 µM]. Also, the activity change in experiment [12] is 0.004% [at 18.6 µM].
`CC(C)c1cccc(C(C)C)c1N`: the Potency result in experiment [1], in [2], in [3], in [4], in experiment [5] and in experiment [11] was “inactive” throughout. Also, the Potency entry in experiment [15], in experiment [17], in [18] and in [19] was “inactive” throughout. Moreover, the molecule was classed as inactive in [6], in [7], in experiment [9], in [10], in experiment [13] and in experiment [16].
Take `O=C(O)c1cccc(C(=O)O)n1`: the Potency result in [1], in experiment [2], in experiment [3], in [4], in experiment [5] and in experiment [8] was “inactive” each time. In addition, the Potency entry in experiment [11], in [15], in experiment [17], in experiment [18] and in experiment [19] was “inactive” throughout. Moreover, the molecule was called inactive in [7], in experiment [9], in experiment [10], in experiment [13] and in experiment [16].
For `c1cc(CN2CCCCC2)cc(OCCCNc2nc3ccccc3s2)c1`, the Potency result in experiment [1], in experiment [2], in experiment [3], in [4], in experiment [8] and in experiment [11] was “inactive” each time. Also, the Potency entry in experiment [15], in [17], in experiment [18] and in [19] was “inactive” in each case. For the same molecule, the call in experiment [6], in experiment [7], in experiment [9], in experiment [10], in [12] and in experiment [13] was inactive. In addition, the molecule was called inactive in [14] and in experiment [16].
For the molecule `CC(C)=CC(=O)O`, the Potency entry in experiment [1], in experiment [2], in experiment [3], in experiment [4], in experiment [5] and in [8] was “inactive” in each case. Further, the Potency entry in experiment [11], in experiment [15] and in experiment [17] was “inactive” throughout. Moreover, the outcome in experiment [6], in experiment [7], in [9], in experiment [10], in [12] and in [13] was inactive. For the same molecule, the outcome in experiment [16] was inactive.
As to `Cc1ccccc1Br`, the Potency result in experiment [1], in experiment [2], in [3], in [4], in [8] and in experiment [11] was “inactive” throughout. In addition, the Potency entry in experiment [15] and in experiment [17] was “inactive” in each case. Besides, the call in [6], in experiment [7], in [9], in experiment [10], in experiment [12] and in experiment [13] was inactive. The outcome in experiment [14] and in experiment [16] was inactive.
